PubChem BioAssay AID684 (PCMD, 2007)
The whole screen tested about 62,000 compounds, of which about 95 (0.2%) were called active. Cut-off read from the data, not from the text of the source: active = inhibition above about 20% (passing the limit was not always enough); inactive = the rest. Shown is part of a subset that was picked to be rich in actives.

Biological target: Coagulation factor XII (Homo sapiens) (UniProt P00748)
Test: blockers of FXIIa protease activity – biochemical, pooled compound mixtures, fluorogenic substrate, primary screen (AID 684);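 note: 0% = enzyme without compound and 100% = no enzyme blank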
Settings: purified FXIIa, at 5 µM, stronger effect = higher value

Sequence of Coagulation factor XII (Homo sapiens) (P00748 20-372 limits assumed): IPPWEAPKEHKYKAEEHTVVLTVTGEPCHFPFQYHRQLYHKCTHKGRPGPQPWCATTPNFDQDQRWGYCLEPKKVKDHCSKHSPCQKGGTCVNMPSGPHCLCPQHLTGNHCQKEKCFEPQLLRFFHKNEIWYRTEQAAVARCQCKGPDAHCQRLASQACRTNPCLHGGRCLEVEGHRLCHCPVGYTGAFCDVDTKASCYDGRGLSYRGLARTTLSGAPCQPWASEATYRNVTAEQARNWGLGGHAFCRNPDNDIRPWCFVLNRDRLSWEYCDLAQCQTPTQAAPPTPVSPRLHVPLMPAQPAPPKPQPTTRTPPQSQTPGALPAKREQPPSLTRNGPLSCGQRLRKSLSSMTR
Sequence of Coagulation factor XII (Homo sapiens) (P00748 373-615 limits assumed): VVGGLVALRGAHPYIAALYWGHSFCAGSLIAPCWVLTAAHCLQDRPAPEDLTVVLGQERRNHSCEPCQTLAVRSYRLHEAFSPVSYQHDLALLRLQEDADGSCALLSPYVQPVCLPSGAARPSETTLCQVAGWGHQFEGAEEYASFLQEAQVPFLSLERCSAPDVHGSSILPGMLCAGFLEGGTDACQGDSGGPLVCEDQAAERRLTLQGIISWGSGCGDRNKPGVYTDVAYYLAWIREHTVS

SMILES | inhibition
COc1cccc(Oc2ccc(N)cc2)c1 | -12.6% (inactive)
O=C(CNC(=O)c1ccc(Cl)cc1Cl)NCC(=O)Nc1ccccc1N1CCOCC1 | 6.48% (inactive)
CCN(CC)c1ccc2cc(C(=O)O)c(=O)oc2c1 | -2.87% (inactive)
CCOC(=O)c1cccc(NC(=O)CCn2nnc3ccccc32)c1 | -0.18% (inactive)
O=S(=O)(c1ccccc1)N(CC(O)CN1CCCCC1)c1ccccc1 (stereo not drawn) | 10.6% (inactive)
CC(NC(=O)c1ccc(Cl)cc1)C(=O)N1CCCCC1 (stereo not drawn) | 6.69% (inactive)
C=CCn1c(CSc2nc3ccccc3s2)nnc1SCC(=O)NCc1ccco1 | -0.43% (inactive)
CCn1c(SCC(=O)Nc2ccc3c(c2)OCCO3)nc2c(c1=O)SC(C)C2 (stereo not drawn) | 11.3% (inactive)
CCC(Sc1nncn1C)C(=O)Nc1nnc(-c2ccc(Cl)cc2)s1 (stereo not drawn) | 15.7% (inactive)
Cc1ccc(Cn2ccc(NC(=O)C3C4CCC(C4)C3C(=O)O)n2)cc1 (stereo not drawn) | -2.65% (inactive)
CC(=O)Nc1ccn(Cc2c(F)cccc2Cl)n1 | 1.78% (inactive)
O=C(NCCCNCc1ccccc1)c1ccc(/C=N/O)nc1 | 1.86% (inactive)
Cc1noc(C)c1C(=O)NC(C)c1ccc2c(c1)OCO2 (stereo not drawn) | 4.17% (inactive)
CC(C)Oc1ccc(C2NC(=O)NC2=O)cc1 (stereo not drawn) | -16.2% (inactive)
O=C1CC(N2CCN(C(c3ccccc3)c3ccccc3)CC2)C(=O)N1 (stereo not drawn) | 1.87% (inactive)
Cc1ccc2c(c1)C(O)(CC(=O)c1cccnc1)C(=O)N2 (stereo not drawn) | 10.7% (inactive)
COCCNC(=O)COc1ccc(C)c(C)c1 | 1.93% (inactive)
COC(=O)CSc1nc(C2CC2)nc2ccccc12 | -5.91% (inactive)
Clc1cccc(Cl)c1Cn1nnc(-c2cccs2)n1 | 2.33% (inactive)
CC(C)c1ccc(N2CC(C(=O)Nc3nccs3)CC2=O)cc1 (stereo not drawn) | 3.69% (inactive)
c1ccc(CCC2=NCCn3cccc32)cc1 | 6.93% (inactive)
CSc1ccc(NC(=O)N2CC(C)OC(C)C2)cc1 (stereo not drawn) | 7.45% (inactive)
Cn1c(=NC(=O)C2CC2)sc2cc(F)cc(F)c21 | 6.96% (inactive)
O=C1C(=O)N(CCN2CCOCC2)C(c2ccccn2)/C1=C(/O)c1ccc(Cl)cc1 (stereo not drawn) | 5.72% (inactive)
CC(c1ccco1)N(C(=O)c1ccc(S(=O)(=O)N2CCCCC2)cc1)c1ccccn1 (stereo not drawn) | 12% (inactive)
O=C(c1cc(-c2ccccc2O)on1)N1CCCC1 | -13.8% (inactive)
O=C(Nc1cccc2cccnc12)c1cccc(N2C(=O)CCC2=O)c1 | 8.88% (inactive)
COc1ccc(S(=O)(=O)N2CCCC(C(=O)Nc3ccc(NC(=O)c4ccccn4)cc3)C2)cc1 (stereo not drawn) | 9.91% (inactive)
